We go through 63 molecules from PubChem BioAssay AID504462 (Sanford-Burnham Center for Chemical Genomics, 2011).

“And” between values parts separate entries of the source, which are not always exact repeats. Equal entries are not always repeated. About 1,700 (0.5%) of roughly 340,000 compounds were called active. The sample holds actives, similar compounds and a random draw of the others, so the mix is not that of the screen. A number with no mark means an inactive call. Cut-off read from the data, not from the text of the source: active = inhibition above about 40%; inactive = the rest.

The target of this assay is Cysteine protease ATG4B (Homo sapiens) (UniProt Q9Y4P1). Briefly: blockers of ATG4B cysteine protease activity – biochemical, fluorescence, uHTS, primary screen (AID 504462). The note with it: ATG4B cleavage of LC3-PLA2, NBD-HPC fluorescence, 1 h; at 8.33 µM; active compounds read high.
Sequence of Cysteine protease ATG4B (Homo sapiens) (Q9Y4P1 whole entry, looked up): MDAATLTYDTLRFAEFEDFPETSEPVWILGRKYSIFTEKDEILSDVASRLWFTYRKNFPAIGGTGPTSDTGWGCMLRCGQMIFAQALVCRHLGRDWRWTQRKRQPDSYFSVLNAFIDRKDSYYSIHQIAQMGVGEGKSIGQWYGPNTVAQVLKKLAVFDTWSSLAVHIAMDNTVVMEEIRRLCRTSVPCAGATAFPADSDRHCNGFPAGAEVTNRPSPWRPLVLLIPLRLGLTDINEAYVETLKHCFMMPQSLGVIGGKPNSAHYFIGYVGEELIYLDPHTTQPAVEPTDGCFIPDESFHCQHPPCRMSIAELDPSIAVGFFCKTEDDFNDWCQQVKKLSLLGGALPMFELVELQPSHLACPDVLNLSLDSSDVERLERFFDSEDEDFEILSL
What is called inhibition is the relative decrease from the control value, in per cent. Regarding `CC(=O)NC(NC(=S)Nc1c(C)n(C)n(-c2ccccc2)c1=O)C(Cl)(Cl)Cl` (stereo not drawn), the inhibition was -9.32%.

For the molecule `Cc1onc(C(=O)NCc2ccc(F)cc2)c1[N+](=O)[O-]`, the inhibition is 1.98%.

For `Cc1ccc(NC(=O)CC2S/C(=N/N=C3\CCCc4ccccc43)NC2=O)cc1` (stereo not drawn), the inhibition is 41.3% (active).

On to `CSC1=NCCN1C(=O)Cc1cccc2ccccc12`, for which the inhibition is -4.14%.

Regarding `O=C(c1ccc(OC2CCN(C(=O)c3cccnc3)CC2)cc1)N1CCCCCC1`, the inhibition was 19.9%.

Regarding `O=C(N[C@@H](Cc1c[nH]c2ccccc12)C(=O)O)OCC1c2ccccc2-c2ccccc21`, the inhibition is 61.3% (active).

For the molecule `O=C(Nc1ccc(F)c(Cl)c1)C1CCN(S(=O)(=O)c2cccnc2)CC1`, the inhibition is -11.3%.

As to `CCCC1=Nc2cc(C(=O)NCc3ccco3)ccc2Sc2ccccc21`, the inhibition was 40.2% (active).

Consider `CC1CCN(Cc2nc3c(c(=O)n(C)c(=O)n3C)n2CCc2ccccc2)CC1`, for which the inhibition was -1.37%.

As to `O=C1CSC(=S)N1/N=C/c1ccc(O)c([N+](=O)[O-])c1`, the inhibition is 74.7% (active).

For `O=C(N/N=C\C1CC=CCC1)c1ccc(Br)o1` (stereo not drawn), the inhibition is -3.72%.

With `COc1ccc(/C=C2\CCc3ccccc3C2=O)c(OC)c1OC`, the inhibition was 41.9% (active).

For `CCCN1C2CCCC1CC(NC(=O)c1cccc(OC)c1)C2` (stereo not drawn), the inhibition is -4.61%.

For the molecule `CC(C)CCNC(=O)Cn1c(=O)oc2cc(S(=O)(=O)N3CC(C)CC(C)C3)ccc21` (stereo not drawn), the inhibition was -3.27%.

On to `Cc1ccc(S(=O)(=O)N(C)CC(=O)NCC(c2ccc(F)cc2)N2CCOCC2)cc1` (stereo not drawn), for which the inhibition is -5.42%.

`Cc1ccc(N2CC(C(=O)NCCS(=O)(=O)N3CCN(c4ccccc4)CC3)CC2=O)cc1` (stereo not drawn): the inhibition is -5.93%.

On to `Clc1ccccc1CSc1nnc(-c2ccco2)c(-c2ccco2)n1`, for which the inhibition was 54.2% (active).

Consider `CCSC(C)CC1C/C(=N/O)c2c(C)noc2C1` (stereo not drawn), for which the inhibition was -1.06%.

With `Cc1nc2ccccc2c(-c2ccccc2)c1C(=O)c1ccccc1`, the inhibition is 80% (active).

`O=S(=O)(c1ccc(F)cc1)N1CCN(C(=S)NCc2ccco2)CC1`: the inhibition was 0.75%.

Turning to `CC(C)(C)c1ccc(CN2C(=O)c3ccccc3S2(=O)=O)cc1`, the inhibition was 5.21%.

For `O=C(CSc1nnnn1C1CCCC1)Nc1ccc2c(c1)OCCO2`, the inhibition was -5.58%.

For the molecule `O=C1CN(C(=O)COc2c(Cl)cccc2Cl)c2ccccc2N1`, the inhibition is -0.21%.

Take `NC(=O)CSc1nnc(NC(=O)c2ccc3ccccc3c2)s1`: the inhibition is 5.71%.

Regarding `Cc1ccc(-c2cc(C(=O)N3CCc4ccccc4C3)no2)cc1`, the inhibition was 40% (active).

For `COC(=O)c1c(NC(=O)CSc2nncs2)sc2c1CCCCC2`, the inhibition is -14.5%.

Regarding `COc1cccc(/C=N/Nc2ccc(S(=O)(=O)Nc3ccccc3C(=O)O)cc2[N+](=O)[O-])c1O`, the inhibition is 42.3% (active).

Regarding `CCOC(=O)c1c(C)oc2ccc(OCC(=O)N(CC)CC)cc12`, the inhibition is -8.98%.

Turning to `Cc1c(Cl)c([N+](=O)[O-])nn1CCCC(=O)NC(C)c1ccccc1` (stereo not drawn), the inhibition was 19.6%.

As to `S=C(NCc1ccc2c(c1)OCO2)NCc1ccco1`, the inhibition was 7%.

For `COCCCNC(=S)NC(=O)c1ccc([N+](=O)[O-])cc1`, the inhibition is -7.22%.

`NC(=O)C1CCN(C(=O)c2ccc(F)c(S(=O)(=O)N3CCOCC3)c2)CC1`: the inhibition was 0.71%.

As for `Cc1cccc(OC(=O)c2sc3ncn(C)c(=O)c3c2C)c1`, the inhibition was -3.95%.

With `Cc1nc(SCC(=O)N2CC(=O)Nc3ccccc32)c2c(C)c(C)sc2n1`, the inhibition was 26.7%.

Turning to `CCOC(=O)CCCNC(=O)COC(=O)c1cc(Br)c(Br)s1`, the inhibition was -7.58%.

In the case of `COc1ccc(C(CNCC(=O)Nc2ccccc2F)N(C)C)cc1` (stereo not drawn), the inhibition is 9.81%.

With `Cc1ccc(NC(=S)NCCc2ccc(Cl)cc2)c(C)c1`, the inhibition was 5.82%.

For the molecule `COc1ccc(NS(=O)(=O)c2cc(NC(=O)COc3ccccc3F)ccc2OC)cc1`, the inhibition is -14.9%.

For the molecule `O=C(/C=C/c1ccc(Cl)cc1)N1CCN(c2ccccc2[N+](=O)[O-])CC1`, the inhibition is 41.9% (active).

As for `Cc1cc(C)n(-c2nnc(C)n2NC(=O)c2cccc(Cl)c2)n1`, the inhibition is -11.2%.

On to `COc1ccc(/C=C2\SC(=O)N(CCC(=O)NC3CCS(=O)(=O)C3)C2=O)cc1` (stereo not drawn), for which the inhibition was 5.85%.

With `O=C(c1cc(-c2cccc(O)c2)on1)N1CCc2ccccc2C1`, the inhibition was 35.8%.

For the molecule `Cn1c(=O)c2c(SCC(=O)N3CCOCC3)nc(C3CC3)nc2n(C)c1=O`, the inhibition was -4.88%.

As for `NC(=O)c1sc2nc3c(c(-c4ccccc4)c2c1N)CCC3`, the inhibition is 42.3% (active).

In the case of `Cc1nn(CC(=O)Nc2ccc(N(C)C)cc2)c(C)c1[N+](=O)[O-]`, the inhibition is -1.82%.

Turning to `Cc1c(N=Nc2ccc(N(C)C)cc2)c(=O)n(-c2ccccc2)n1C`, the inhibition was -2.28%.

Take `O=C(Nc1cccc(F)c1)NC1CCCCCCC1`: the inhibition was 14.1%.

For `O=C(NCCS(=O)(=O)c1ccc(Br)cc1)c1ccccc1Cl`, the inhibition is 4.71%.

On to `COc1ccc(NC(=O)C(CC(C)C)NS(=O)(=O)c2ccc3c(c2)CCN3C(C)=O)cc1OC` (stereo not drawn), for which the inhibition is -5.12%.

With `CCCc1ccc(C(=O)[C@@H]2[C@@H](C(C)=O)N3c4ccc(F)cc4C=C[C@@H]3[C@@]23C(=O)Nc2ccccc23)cc1`, the inhibition was 7.49%.

With `CCOC(=O)c1[nH]c2ccccc2c1N=C(C)N(CC)CC`, the inhibition is -9.79%.

Regarding `CCc1cccc(C)c1N1C(=O)CN(Cc2ccccc2)C1=S`, the inhibition is 88.4% (active).

Regarding `Cc1ccc(C(=O)C[n+]2cc(-c3ccccc3)n3c2CCCCC3)cc1`, the inhibition was 10.8% and 3.23%.

Consider `Cn1c(=O)cc(SCC(=O)N2CCCC2)c2cc(Cl)ccc21`, for which the inhibition is -13.1%.

In the case of `Cc1ccccc1CSc1nnc(-c2ccccc2)c(=O)[nH]1`, the inhibition was 11.3%.

Consider `O=S(=O)(Oc1ccccc1C(=S)N1CCOCC1)c1ccc(Cl)cc1`, for which the inhibition is 2.25%.

As for `CN(CC(=O)Nc1cccc(F)c1)C(=O)C1CC(=O)N(CCc2ccccc2)C1` (stereo not drawn), the inhibition is -5.48%.

`Cc1ccccc1/C=C\c1nc(O)c([N+](=O)[O-])c(=O)[nH]1`: the inhibition is 4.7%.

Regarding `O=C(CN(C(=O)c1csnn1)c1cccc(Cl)c1)NC1CCCC1`, the inhibition is 5.82%.

Regarding `FC(F)(F)c1cccc(N/N=C/c2ccccc2)c1`, the inhibition is -3.29%.

Turning to `COc1cc(/C=C/C(=O)O)cc(S(=O)(=O)Nc2ccccc2SC)c1OC`, the inhibition was -3.57%.

For `CC(=O)c1c(C)n(-c2ccc(C)cc2)c2ccc(O)cc12`, the inhibition is -0.19%.

For the molecule `COc1ccc(Br)cc1C(=O)Nc1cccc(C)c1C`, the inhibition is 7.75%.
